According to PubChem BioAssay (NCATS):
Inconclusive results are not listed. Active and inactive are the calls of the source. Calls follow the shape of the dose curve; as a rule, active = well fitted curve in the direction sought with a large enough effect; inconclusive = small, poorly fitted or top-dose-only effect, or another doubt; inactive = no such curve, though single readings can be large; an effect the other way counts as inactive or inconclusive.

How the values were obtained:
[1] = test system: Zika virus NS2B-NS3 protease (linked construct); test: Primary screen NINDS Rhodamine qHTS for Zika virus inhibitors (AID 1347160); also: potency is read from the fitted curve at half-maximal effect; nearly all actives have a fitted effect of over 55% in size
How it was run: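 Rhodamine110-peptide cleavage (1.5 µM substrate) by 25 nM linked NS2B-NS3 enzyme at pH 8.0 (Tris, Tween 20), after 15 min RT preincubation with compounds; 15-min fluorescence change normalized to controls and Hill-fitted.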

[2] = OV-KATE Cancer Cell Toxicity qHTS against the NCATS CANVASS Library (AID 1347345)
How it was run: (§1)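 Viability read-out: CellTiter-Glo luminescence after 72 h compound exposure at 37 °C/5% CO2. Cells plated at 1000/well, 4 h pre-incubation; 11-point titration. Bortezomib served as control.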

[3] = HPAF-II Cancer Cell Toxicity qHTS against the NCATS CANVASS Library (AID 1347346); also: series mostly up to about 38 µM; nearly all actives have a fitted effect of over 55% in size
How it was run: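 First, HPAF-II cells are plated (1000 cells/well) and held 4 h at 37 degrees C. Next, compounds are pin-transferred as an 11-point series. After 72 h, CellTiter-Glo is added and luminescence measured.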

[4] = UWB1.289 Cancer Cell Toxicity qHTS against the NCATS CANVASS Library (AID 1347347); also: series mostly up to about 38 µM; nearly all actives have a fitted effect of over 60% in size
How it was run: as §1

[5] = OV-SAHO Cancer Cell Toxicity qHTS against the NCATS CANVASS Library (AID 1347348); also: series mostly up to about 38 µM; nearly all actives have a fitted effect of over 55% in size
How it was run: as §1

[6] = Panc-1005 Cancer Cell Toxicity qHTS against the NCATS CANVASS Library (AID 1347349); also: series mostly up to about 38 µM; nearly all actives have a fitted effect of over 60% in size
How it was run: as §1

[7] = SW1088 Cancer Cell Toxicity qHTS against the NCATS CANVASS Library (AID 1347350); also: series mostly up to about 38 µM; nearly all actives have a fitted effect of over 75% in size
How it was run: as §1

[8] = U-118MG Cancer Cell Toxicity qHTS against the NCATS CANVASS Library (AID 1347351); also: series mostly up to about 38 µM
How it was run: as §1

[9] = COV-362 Cancer Cell Toxicity qHTS against the NCATS CANVASS Library (AID 1347352); also: series mostly up to about 38 µM
How it was run: (§2)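 First, 1000 cells go into each well and rest for 4 hours. Next, an 11-point dilution range is pinned in. Plates then incubate 72 hours before CellTiter-Glo addition and luminescence reading.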

[10] = A2780 Cisplatin Sensitive Ovarian Cancer Cell Toxicity qHTS against the NCATS CANVASS Library (AID 1347353); also: nearly all actives have a fitted effect of over 60% in size
How it was run: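 Cells are plated at 750 per well and rest for 4 hours. Compounds are added across eleven concentrations, and incubated 72 hours before ATP is quantified by luminescence.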

[11] = UWB1.289-WTBRCA1 Cancer Cell Toxicity qHTS against the NCATS CANVASS Library (AID 1347354)
How it was run: as §2

[12] = HEK-293 Cancer Cell Toxicity qHTS against the NCATS CANVASS Library (AID 1347355); also: series mostly up to about 46 µM; nearly all actives have a fitted effect of over 65% in size
How it was run: as §2

[13] = HPAF-II 24hr Apoptosis Induction qHTS against the NCATS CANVASS Library (AID 1347356)
How it was run: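 Cells seeded at 500 per well, then compounds pin-transferred in an 11-point concentration series. After 24 hours at 37 degrees C, Caspase-Glo 3/7 was added and luminescence measured following 15 min at room temperature.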

[14] = HEK293 18hr Apoptosis Induction qHTS against the NCATS CANVASS Library (AID 1347357)
How it was run: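 Luminescent caspase-3/7 signal is measured in HEK293 cells exposed for 18 hours to an 11-point concentration series; doxorubicin serves as the plate control.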

[15] = HPAF-II 12hr Apoptosis Induction qHTS against the NCATS CANVASS Library (AID 1347358)
How it was run: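 Cells plated at 500 per well are dosed with compound and incubated 12 hours at 37 degrees C. Caspase-Glo 3/7 reagent is added and, after 15 min at room temperature, luminescence proportional to caspase activity is measured.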

[16] = HEK293 24hr Apoptosis Induction qHTS against the NCATS CANVASS Library (AID 1347359)
How it was run: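 HEK293 cells (500/well, DMEM + 10% FBS) were exposed to compounds in an 11-point series for 24 hours at 37 degrees C, then caspase-3/7 activity was read by Caspase-Glo DEVD luciferase luminescence after 15 min.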

[17] = HPAF-II 18hr Apoptosis Induction qHTS against the NCATS CANVASS Library (AID 1347360)
How it was run: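 Apoptosis was scored as caspase-3/7 activity in HPAF-II pancreatic cancer cells treated 18 hours with an 11-point concentration series.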

[18] = HEK293 12hr Apoptosis Induction qHTS against the NCATS CANVASS Library (AID 1347361)
How it was run: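 Apoptosis in HEK293 was scored as caspase-3/7 luminescence following 12 h treatment with a compound concentration series in qHTS format.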

[19] = target: Luciferin 4-monooxygenase (Photinus pyralis) (UniProt P08659); test: Firefly luciferase counterscreen qHTS: Assay Interference Panel against the NCATS CANVASS Library (AID 1347363); also: series mostly up to about 57 µM
How it was run: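 Purified P. pyralis luciferase was added to compounds (11-point series) preincubated 15 min at room temperature with substrate containing 0.013 mM D-luciferin and 0.013 mM ATP; luminescence was read after 5 min.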

[20] = KB-8-5-11 Cancer Cell Toxicity qHTS against the NCATS CANVASS Library (AID 1347364); also: nearly all actives have a fitted effect of over 75% in size
How it was run: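 Terse: KB-8-5-11, 500 cells/well, 72 hr, 37C/5% CO2, 11-pt titration, CellTiter-Glo readout; confirmatory runs ± 1uM tariquidar in medium.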

[21] = SDT Cancer Cell Toxicity qHTS against the NCATS CANVASS Library (AID 1347365);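 also: SDT canine glioma cells 500 per well in 1536 well plates; series mostly up to about 46 µM; nearly all actives have a fitted effect of over 60% in size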
How it was run: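 Cytotoxicity is measured from cellular ATP: compounds in an 11-point concentration series are pinned onto SDT cells, incubated 72 hr at 37C, then CellTiterGlo is added and luminescence read.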

[22] = KB-3-1 Cancer Cell Toxicity qHTS against the NCATS CANVASS Library (AID 1347366); also: nearly all actives have a fitted effect of over 75% in size
How it was run: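 Seed KB-3-1 cells at 500/well in DMEM with 10% FBS, add compounds, incubate 72 hr at 37C and 5% CO2, then add CellTiter-Glo and read luminescence after 10 minutes.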

[23] = G06 Cancer Cell Toxicity qHTS against the NCATS CANVASS Library (AID 1347368); also: nearly all actives have a fitted effect of over 60% in size
How it was run: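 Cells were plated at 500 per well, then compounds were added over an 11-point range. After 72 hr at 37C, CellTiterGlo was added and luminescence measured as ATP content.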

[24] = MCF7 Cancer Cell Toxicity qHTS against the NCATS CANVASS Library (AID 1347369); also: series mostly up to about 46 µM
How it was run: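 Cytotoxicity is measured by ATP content: MCF7 cells at 500 per well receive an 11-point compound series and, after 72 hr at 37C, are lysed with CellTiterGlo for luminescence.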

[25] = qHTS for ATAD5 Antagonist screened against the NCATS CANVASS Library (AID 1347370);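 also: HEK293T cells carrying an ATAD5 luciferase reporter co-treated with 10 µM 5-fluorouridine; series mostly up to about 46 µM; nearly all actives have a fitted effect of over 65% in size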
How it was run: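 Compounds (11-point) co-dosed with 10 µM 5-FUrd for 16 h at 37 °C onto HEK293T-ATAD5 luciferase reporter cells. Viability measured by CellTiter-Fluor fluorescence, then ATAD5 reporter signal by luminescence.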

[26] = J3T Cancer Cell Toxicity qHTS against the NCATS CANVASS Library (AID 1347371)
How it was run: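 Luminescence from CellTiterGlo, reporting cellular ATP, serves as the viability measure after 72 hr compound treatment of J3T canine glioma cells seeded at 500 cells/well.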

[27] = target: Nuclear receptor subfamily 1 group I member 3 (Homo sapiens) (UniProt Q14994); test: qHTS for Constitutive Androstane Receptor (CAR) Antagonist screened against the NCATS CANVASS Library (AID 1347372);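 also: cells stimulated with 50 nM CITCO agonist so inhibition reflects antagonism; luciferase from CYP2B6 promoter reporter driven by hCAR in HepG2 cells; series mostly up to about 46 µM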
How it was run: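 Cells were seeded and left 4hr to attach, then received compound at 11 concentrations and 50 nM CITCO. Following 24hr incubation, fluorescence viability and luciferase luminescence were read sequentially.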

[28] = target: Nuclear receptor subfamily 1 group I member 3 (Homo sapiens) (UniProt Q14994); test: qHTS for Constitutive Androstane Receptor (CAR) Agonist screened against the NCATS CANVASS Library (AID 1347373);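 also: every well also contained 1.5 µM PK11195 alongside the test compound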
How it was run: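 Cells were plated and allowed to attach for 4hr, then dosed with compound in an 11-point series alongside 1.5uM PK11195. After 24hr at 37C, viability was measured fluorometrically and CAR-driven CYP2B6 reporter luminescence was recorded.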

[29] = qHTS for Hypoxia signaling pathway (HIF-1) antagonists against the NCATS CANVASS Library (AID 1347374)
How it was run: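 Antagonism scored as loss of CoCl2-driven (60 uM stock added) HRE beta-lactamase signal, read by CCF4 FRET at 460/530 nm. Compounds were tested in an 11-point series on ME-180 reporter cells for 17 hrs at 37C, with parallel CellTiter-Glo cytotoxicity.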

[30] = qHTS for Hypoxia signaling pathway (HIF-1) agonists against the NCATS CANVASS Library (AID 1347375)
How it was run: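 Cells plated and rested 5 h, compounds pinned in DMSO across 11 concentrations, incubated 17 h at 37C, loaded with CCF4-AM for 2 h, fluorescence read at 460 and 530 nm, then CellTiter-Glo luminescence measured for viability and normalization.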

[31] = 10-beta competent E. coli microbial cell viability qHTS against the NCATS CANVASS Library (AID 1347376); also: series mostly up to about 46 µM
How it was run: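 Bacterial suspension diluted to 0.2 OD was dosed with compounds, 11-point series, then held overnight at 37C. BacTiter-Glo reagent was added, and after 20 min at room temperature ATP-dependent luminescence was measured.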

[32] = DH5-alpha competent E. coli microbial cell viability qHTS against the NCATS CANVASS Library (AID 1347377); details: outcome: dose series up to 46.1 µM unless noted
How it was run: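 Bacteria were dispensed at 0.2 OD, then compounds were pin-transferred. Plates were incubated overnight at 37C, after which BacTiter-Glo was added and luminescence measured 20 min later.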

[33] = qHTS for H2AX Agonists against the NCATS CANVASS Library (AID 1347378);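 also: phospho-H2AX S139 level in CHO-K1 lysates by TR-FRET emission ratio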
How it was run: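 Following overnight seeding, CHO-K1 cells are incubated with a concentration series of compound for 3 hr at 37C (final DMSO 0.76%). Cells are then lysed, detection antibodies added, and emission ratio 665/620 nm recorded after 24 hr at room temperature.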

[34] = qHTS for Inflammasome Signaling Inhibitors: IL-1-beta AlphaLISA screen against the NCATS CANVASS Library (AID 1347379);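 also: human THP-1 cells primed with LPS then triggered with ATP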
How it was run: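 Secreted IL-1B from human THP-1 cells quantified by AlphaLISA 16 hr after compound addition (final up to 57.5 uM). A 1 hr compound pretreatment preceded inflammasome activation with 250 ng/mL LPS plus 1.25 mM ATP (final).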

[35] = qHTS for Antimalaria activity screened against the NCATS CANVASS Library (AID 1347380);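 also: Plasmodium falciparum strain Dd2 asexual parasites grown in red blood cells; series mostly up to about 29 µM; nearly all actives have a fitted effect of over 40% in size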
How it was run: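 Compounds are titrated over 11 concentrations onto Dd2 parasite cultures (0.3% parasitemia, 2.5% hematocrit). Growth over 72 h at 37C in low oxygen is measured as SYBR Green DNA fluorescence after lysis.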

[36] = Inflammasome Signaling qHTS Counterscreen: IL-1-beta AlphaLISA counterscreen against the NCATS CANVASS Library (AID 1347381);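 also: cell-free check with purified IL-1β in medium and no THP-1 cells; series mostly up to about 57 µM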
How it was run: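 Purified IL-1-beta (4 pg/well) + compound, 11-pt conc. series; acceptor beads 6 ug/mL + biotin-Ab 0.6 nM final, 1 h RT; SA-donor 24 ug/ml final, 30 min dark RT; read ex 680/em 615.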

[37] = Cytotoxicity qHTS for assessment of Hepg2 cells membrane integrity screened against the NCATS CANVASS Library (AID 1347387)
How it was run: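 Cells were seeded at 2000 per well and left overnight to attach. Compounds were pin-transferred to give 0.59 nM - 46 uM in an 11-point series and incubated 5 hr at 37C. CytoTox-ONE reagent was added and, after 10 min at room temperature, fluorescence (ex 560, em 590 nm) was read.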

[38] = qHTS for Activators of p53 Stress Response Pathway screened against the NCATS CANVASS Library (AID 1347388)
How it was run: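 p53RE-bla HCT-116 cells (4000/well) were plated 5 h at 37C, exposed to compounds for 16 h at 37C over an 11-point concentration series, then loaded with CCF4 for 2 h at room temperature; 460/530 nm emission ratio read.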

[39] = qHTS assay for small molecule disruptors of mitochondrial membrane potential screened against the NCATS CANVASS Library (AID 1347389)
How it was run: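 Mitochondrial depolarization in HepG2 cells is scored as a falling aggregate-to-monomer fluorescence ratio after 1 hr compound exposure and 30 min staining with Mito-MPS dye at 37C, each compound tested as an 11-point titration.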

[40] = Secretion counterscreen for inhibitors of the SERCaMP assay screened against the NCATS CANVASS Library (AID 1347390);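 also: light from luciferase secreted into medium read as a measure of general secretion; series mostly up to about 77 µM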
How it was run: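 Counterscreen identifying compounds that disrupt secretion, using SH-SY5Y cells with a constitutively secreted Gaussia luciferase reporter. A 20 h compound exposure (top 77 uM) precedes luminescent detection with coelenterazine.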

[41] = qHTS for activators of dead-cell proteases activity screened against the NCATS CANVASS Library (AID 1347392);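 also: luminescence from protease leaking out of membrane-damaged cells cleaving impermeant substrate; rising signal means more cytotoxicity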
How it was run: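 Cytotoxicity in HepG2 cells was assessed by released protease cleaving AAF-aminoluciferin, with luminescence as signal. Exposure lasted 5 h at 37C across an 11-point series.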

[42] = Vero-766 cells viability qHTS against the NCATS CANVASS Library: Counterscreen for Zika virus inhibition assay (AID 1347394)
How it was run: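 This cytotoxicity counterscreen uses African green monkey Vero 766 cells in the absence of Zika virus. Compounds are incubated with cells for 72 h, and ATP-based luminescence reports viability.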

[43] = qHTS for inhibitors of Wild type Zika virus screened against the NCATS CANVASS Library (AID 1347396);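 also: ATP luminescence of surviving cells so rescue from viral cell killing; series mostly up to about 46 µM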
How it was run: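 Luminescent CellTiter Glo read-out of virus-induced cytotoxicity, 72 h post-infection, in Vero 766 cells. Compounds were tested at 11 concentrations; uninfected, vehicle-treated wells defined 100% inhibition.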

[44] = Viability qHTS for inhibitors of the SERCaMP assay screened against the NCATS CANVASS Library (AID 1347400); also: series mostly up to about 92 µM; nearly all actives have a fitted effect of over 70% in size
How it was run: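 Seed SH-SY5Y-GLuc SERCaMP MJH297 cells at 1000 per well, incubate 4 h, add compounds across an 11-point range, incubate 48 h at 37C, then add CellTiter-Glo and read luminescence.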

[45] = Redox Reaction Profiling qHTS: Assay Interference Panel against the NCATS CANVASS Library (AID 1347401); also: potency is read from the fitted curve at half-maximal effect
How it was run: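 Quantitative HTS over an 11-point series was run in HEPES pH 7.3 with 50 mM NaCl, 200 uM DTT and 5 uM resazurin. Initial and 15-min resorufin fluorescence readings were taken.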

Measured: Potency

Sequence of Nuclear receptor subfamily 1 group I member 3 (Homo sapiens) (Q14994 whole entry, looked up): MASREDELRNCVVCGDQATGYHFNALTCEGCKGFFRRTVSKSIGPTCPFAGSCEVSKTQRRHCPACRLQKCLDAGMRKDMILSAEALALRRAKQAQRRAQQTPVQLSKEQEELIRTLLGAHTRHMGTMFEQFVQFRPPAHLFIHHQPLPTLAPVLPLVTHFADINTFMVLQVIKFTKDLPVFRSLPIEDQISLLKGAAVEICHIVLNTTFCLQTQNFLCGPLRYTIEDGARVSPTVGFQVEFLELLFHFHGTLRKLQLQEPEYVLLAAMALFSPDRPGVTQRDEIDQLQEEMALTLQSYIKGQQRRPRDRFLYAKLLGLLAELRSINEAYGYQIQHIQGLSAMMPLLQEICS
Sequence of Luciferin 4-monooxygenase (Photinus pyralis) (P08659 whole entry, looked up): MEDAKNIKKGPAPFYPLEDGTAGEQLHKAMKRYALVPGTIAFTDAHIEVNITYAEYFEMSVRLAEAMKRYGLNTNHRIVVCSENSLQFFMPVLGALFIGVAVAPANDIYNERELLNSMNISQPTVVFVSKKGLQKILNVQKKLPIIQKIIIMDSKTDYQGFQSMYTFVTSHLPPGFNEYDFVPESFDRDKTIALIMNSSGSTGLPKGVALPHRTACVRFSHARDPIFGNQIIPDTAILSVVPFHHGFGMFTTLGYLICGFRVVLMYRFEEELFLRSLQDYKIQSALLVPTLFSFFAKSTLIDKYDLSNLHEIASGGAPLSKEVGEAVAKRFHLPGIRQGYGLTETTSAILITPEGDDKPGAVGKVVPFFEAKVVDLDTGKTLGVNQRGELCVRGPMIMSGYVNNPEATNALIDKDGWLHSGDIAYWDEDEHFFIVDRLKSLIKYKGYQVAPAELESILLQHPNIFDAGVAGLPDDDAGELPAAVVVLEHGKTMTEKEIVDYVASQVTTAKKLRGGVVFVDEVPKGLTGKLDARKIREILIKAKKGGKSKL

COc1cc(O)c2c3c(c(O)cc(C)c13)C(=O)OC2
active: [1] 22 µM | [39] 18.6 µM | [45] 21.5 µM
inactive: all other assays above
